# The whole screen tested about 59,000 compounds, of which about 6,200 (11%) were called active. About 9% were inconclusive and are not listed. Rule as the data show it: active = max dye-equivalent concentration above about 10 nM; inconclusive = mostly about 1.1 nM to 9.6 nM; inactive = weaker than that. Many of the other results were omitted from the sample, so actives are more common in it than they were.
# Experiment: qHTS Assay for Spectroscopic Profiling in 4-MU Spectral Region
# Conditions: compound autofluorescence, 340/450 nm, 4-MU equivalents; stronger effect = higher value
# Outline: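 Compounds in 100 mM Tris, pH 8.0, sat 15 min at room temperature before fluorescence was read at 340 nm excitation/450 nm emission; a per-plate six-point 4-MU standard curve converted signals to dye-equivalent concentration at each compound concentration.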
row,SMILES,max dye-equivalent concentration
1,CN1CCN(C(=O)c2ccc(NS(=O)(=O)c3ccccc3)cc2)CC1,inactive
2,COc1ccc(S(=O)(=O)Nc2c(C)n(C)n(-c3ccccc3)c2=O)cc1,inactive
3,Cc1nc2cnc(N3CCNCC3)nc2n(CCc2ccccc2)c1=O,49 nM (active)
4,Cc1cc(C)c2c(n1)nn1c(N3CCN(c4cccc(Cl)c4)CC3)cc(C)nc21,100 nM (active)
5,CCOCCCN1C(=O)CN(C2CCCCC2)C(=O)C1c1ccc(OCC)c(OC)c1 (configuration not stated),inactive
6,COc1cccc(Cn2c(=O)c(CCc3ccccc3)nc3cnc(N(C)C)nc32)c1,22 nM (active)
7,CN(C)C(=O)c1ccc(-c2cncnc2Nc2ccccc2)cc1,inactive
8,Cc1nc(NC(=O)C23CCC(C)(C(=O)O2)C3(C)C)sc1C (configuration not stated),inactive
9,CNc1ncnc2ccc(-c3cccc(NS(C)(=O)=O)c3)cc12,inactive
10,CN1C(=O)C[C@H](c2ccccc2)C1=O,inactive
11,O=c1cc(CO)oc(CN2CCC(Cc3ccccc3)CC2)c1O,inactive
12,COCCNC(=O)CSc1nc2c(n1-c1ccccc1)CCCC2,inactive
13,CS(=O)(=O)N1CCC2(CC1)CN(Cc1ccccc1)C2,inactive
14,CC(C)c1nnc(NC(=O)C2CCCN2S(=O)(=O)c2ccc(Cl)cc2)s1 (configuration not stated),inactive
15,CC1CCCN(C(=O)Cn2c(=O)oc3ccccc32)C1 (configuration not stated),inactive
16,C/C=C1\C(=O)C[C@@H]2[C@@H]3CCC4=CC(=O)CC[C@@]4(C)[C@H]3CC[C@@]12C,12 nM (active)
17,COC(=O)Nc1ncc(CN2C(=O)c3ccccc3C2=O)s1,inactive
18,CCOC(=O)Nc1ccc2c(c1)N(C(=O)CN1CCN3CCCC3C1)c1ccccc1CC2 (configuration not stated),inactive
19,CCN1C(=O)C(C(=O)NC(C)c2ccccc2)C2CC1(C)Oc1ccccc12 (configuration not stated),inactive
20,Cc1ccc(C(=O)COc2cccc(NC(=O)c3ccco3)c2)cc1,inactive
21,Nc1nonc1-c1nc2ccccc2n1Cc1ccc(F)cc1,inactive
22,O=c1oc2c(CN3CCCCC3)c(O)ccc2c2c1CCCCC2,12000 nM (active)

row,SMILES,max dye-equivalent concentration
1,C=CCn1c(C2CC(=O)N(c3ccc(C)cc3)C2)nc2ccccc21 (configuration not stated),inactive
2,CN1CCN(c2ncc3nc(-c4ccc(Cl)cc4)c(=O)n(-c4ccccc4)c3n2)CC1,52 nM (active)
3,Cc1ccc(OCCCC(=O)N2CCOCC2)c(C)c1,inactive
4,Cc1onc(-c2ccccc2)c1C(=O)N1CCOCC1,inactive
5,CCOc1cc(CN2CCN(C(=O)CC(C)C)CC2)ccc1OC,inactive
6,CCOC(=O)N1CCN(CC(=O)n2c(C)c(C)c3ccccc32)CC1,inactive
7,Cn1c2c(c(=O)n(C)c1=O)C(c1ccc(O)cc1)Nc1ccccc1O2 (configuration not stated),inactive
8,COc1ccccc1C(=O)Oc1ccc(N2C(=O)CCC2=O)cc1,inactive
9,Cc1cc(NC(=O)CN2CCC(O)(c3cccc(F)c3)CC2)no1,inactive
10,c1ccc2c(CNn3cnnc3)cccc2c1,inactive
11,Cc1ccc(NC(=O)CCN2CCc3ccccc3C2)cc1,inactive
12,Cc1ccc2nc(-c3ccc(SCC(=O)Nc4cc(C)on4)nc3)[nH]c2c1,33 nM (active)
13,CN(C)CCNC(CC(=O)Nc1ccc(Cl)c(Cl)c1)C(=O)O (configuration not stated),inactive
14,COc1ccccc1N1CCN(C(=O)Cn2nnc(-c3cccs3)n2)CC1,inactive
15,CC1Oc2ccccc2N(Cc2cccnc2)C1=O (configuration not stated),inactive
16,CCCc1nnc(NC(=O)c2cc(OC)cc(OC)c2)s1,inactive
17,Cc1ccccc1NC(=O)NCc1ccco1,inactive
18,Cc1ccc2c(c1)sc1ncc(NC(=O)c3ccccc3)c(=O)n12,55 nM (active)
19,Cc1ccc(C)c(S(=O)(=O)N2CC(=O)Nc3ccccc32)c1,inactive
20,CC[C@@H]1Cc2cc(O)ccc2C2=C1c1ccc(O)cc1C[C@H]2CC,270 nM (active)
21,O=C(Nc1ccc(F)cc1)c1cccnc1N1CCOCC1,inactive
22,N#Cc1nc(-c2ccc(OCc3ccccc3)cc2)oc1NCCCN1CCOCC1,inactive

row,SMILES,max dye-equivalent concentration
1,CC(=O)Oc1ccc2c(C)c(CC(C)O)c(=O)oc2c1 (configuration not stated),15000 nM (active)
2,c1ccc(-c2[nH]ncc2-c2nc3ccccc3[nH]2)cc1,inactive
3,CCOC(=O)c1ccc(COC(=O)c2cc(=O)[nH]c3ccccc23)o1,33 nM (active)
4,O=C(O)C1CCCN1S(=O)(=O)c1ccc2c(c1)CCC2 (configuration not stated),inactive
5,O=C(N1CCOCC1)N(Cc1ccccc1)c1ccccn1,inactive
6,COCc1nc2ccccc2n1Cc1ccccc1Br,inactive
7,O=c1c(-c2ccc(F)cc2)nc2cnc(N3CCOCC3)nc2n1-c1ccccc1,23 nM (active)
8,O=C(O)[C@@H]1[C@@H](C(=O)O)[C@]23C[C@@]2(C(=O)O)[C@]2(C(=O)O)CCC3=C3CCCC312,inactive
9,O=C1NC(=O)[C@@](Cc2ccccc2)(c2cccnc2)N1,inactive
10,CCCCN(C)C(=O)C1CCN(Cc2ccccn2)CC1,inactive
11,CCC(C(=O)NC1CCCC1)N(C(=O)c1snc(C(N)=O)c1N)c1ccc2c(c1)OCCO2 (configuration not stated),inactive
12,Cc1ccnc(N2CCC(C(=O)NC3CCCCCC3)CC2)n1,inactive
13,CCC(C)(C)n1nnnc1C(c1cccs1)N1CCN(Cc2ccccc2)CC1 (configuration not stated),inactive
14,O=C(NC1CCCCC1)C1c2ccccc2C(=O)N1Cc1ccco1 (configuration not stated),inactive
15,Cc1ccc(C(c2nnnn2CS(=O)(=O)c2ccc(C)cc2)N2CCC(C(N)=O)CC2)cc1 (configuration not stated),inactive
16,COc1ccc(-c2nnc(SCC(=O)c3ccco3)n2-c2ccccc2)cc1,inactive
17,FC(F)(F)c1cc(-c2cccs2)nc(NCc2ccco2)n1,20 nM (active)
18,CCOC(=O)c1cnc(SCC(=O)NCc2ccco2)nc1N,inactive
19,Nc1nc2n(n1)C(c1ccco1)CC(c1ccc(Cl)c(Cl)c1)N2 (configuration not stated),inactive
20,Cc1cc(C)c2nc(SCCC#N)nc(C)c2c1,inactive
21,Cc1ccc2c(c1)c1ncn(CCC3=CCCCC3)c(=O)c1n2C,38 nM (active)
22,O=C(COc1ccccc1)N1CCc2ccccc2C1,inactive

row,SMILES,max dye-equivalent concentration
1,Cc1nc2cnc(Nc3ccccc3)nc2n(C[C@H]2CCCO2)c1=O,inactive
2,Cn1cc(-c2nc3cnc(N4CCNCC4)nc3n(CCC#N)c2=O)c2ccccc21,inactive
3,OCc1nc(CO)n(Cc2ccccc2)n1,inactive
4,N#Cc1cccc(-c2nc3cnc(N4CCNCC4)nc3n(C3CC3)c2=O)c1,300 nM (active)
5,CCCn1c(SCC(N)=O)nnc1C(C)C,inactive
6,CC(C)OC(=O)C(C#N)c1nc2ccccc2nc1N1CCN(Cc2ccccc2)CC1 (configuration not stated),inactive
7,CCNc1ncc2nc(CCc3ccccc3)c(=O)n(-c3ccc(OC)cc3)c2n1,12 nM (active)
8,CCOC(=O)c1c(NC(=O)CSc2nnc(Cc3csc(N)n3)n2C)sc(C)c1C,inactive
9,Cc1ccc(C(=O)Nc2ccccc2C(=O)NC2CCCCC2)cc1S(=O)(=O)N1CCOCC1,inactive
10,Cc1noc(C)c1S(=O)(=O)Nc1ccc(C(=O)O)cc1,inactive
11,COc1ccc2c(c1)CCc1c(C(=O)N3CCCC3)noc1-2,inactive
12,Cc1ccc(OCC(=O)Nc2ccc(-c3nc4ncccc4o3)cc2)cc1,25 nM (active)
13,CCc1nc2ccccc2n(CCOCCOCCn2c(=O)c(CC)nc3ccccc32)c1=O,34 nM (active)
14,CCOC(=O)C1(C(F)(F)F)N=C(N(C)C)OC(N(C)C)=N1,inactive
15,COc1cccc(-c2cc3nc4c(c(N5CCC6(CC5)OCCO6)n3n2)CCCC4)c1,100 nM (active)
16,Oc1c(Br)cc(CN(Cc2cc(Br)c(O)c(Br)c2)C2CCCCC2)cc1Br,inactive
17,Cc1cc(C)c(C#N)c(SCS(=O)c2ccc(C(C)(C)C)cc2)n1 (configuration not stated),inactive
18,Cc1cc(=O)[nH]c(SCc2cc(Cl)ccc2OC(F)F)n1,inactive
19,O=C(N1CCOCC1)N1CCOCC1,inactive
20,Cc1noc(C)c1-c1nccc(N2CCOCC2)n1,inactive
21,Cc1cccc(-n2c(N)c(C(=O)N3CCN(C)CC3)sc2=S)c1,inactive
22,COc1ccc(C(=O)NC(=O)CSc2nnc(-c3ccco3)n2-c2ccccc2)cc1,inactive

row,SMILES,max dye-equivalent concentration
1,CC(=O)OCc1cc2cc(C)ccc2[nH]c1=O,inactive
2,O=C(Nc1c2c(nn1-c1ccc(F)cc1)CS(=O)C2)C12CC3CC(CC(C3)C1)C2 (configuration not stated),inactive
3,Nc1nc2c(ncn2[C@H]2CC[C@@H](CO)O2)c(=O)n1C(=O)c1ccccc1,inactive
4,COc1ccc(NS(=O)(=O)c2ccc(NC(=O)C(C)(C(F)(F)F)C(F)(F)F)cc2)nn1,20 nM (active)
5,CCOC(=O)N1CCN(CC(=O)Nc2cc(C)nn2-c2nc3ccccc3s2)CC1,inactive
6,CC1(C)NC(=O)N(CCOc2cccc(Oc3ccccc3)c2)C1=O,inactive
7,Cc1cc(C)c2c(n1)nn1c(-n3ccnc3)cc(C)nc21,240 nM (active)
8,CCc1c(C)c2c(C)[nH]nc2oc1=O,inactive
9,Cc1cc(C(=O)NCCCc2ccccc2)no1,inactive
10,Cc1ccc(OCc2nc(C#N)c(N3CCCC3)o2)cc1,inactive
11,c1coc(-c2nc3nc4ccccc4n3nc2-c2ccco2)c1,inactive
12,COc1ccc(NC(C)=O)cc1NC(=O)CN1CCN(C2c3ccccc3-c3ccccc32)CC1,inactive
13,O=C(COc1ccc2oc3c(c2c1)CCCC3)Nc1ccccn1,inactive
14,COc1cc(OC)cc(C(=O)Nc2ccc(-c3nc4ccccc4o3)c(O)c2)c1,330 nM (active)
15,O=C1CSC(=O)N1CCOCCN1C(=O)CSC1=O,inactive
16,COc1ccc2oc(=O)c(C(=O)O)cc2c1,inactive
17,Cc1ccc2cccc(S(=O)(=O)N3CCN(c4ccccc4F)CC3)c2n1,inactive
18,CCc1ccc(Nc2ncc3c(n2)CC(c2ccco2)CC3=O)cc1 (configuration not stated),38 nM (active)
19,O=C(Nc1ccncc1)c1c(F)cccc1F,inactive
